Data reported in PubChem BioAssay (Tox21).
Inconclusive results are not listed. The source made the active and inactive calls. Unless noted, calls follow the shape of the dose curve; as a rule, active = well fitted curve in the direction sought with a large enough effect in the repeat runs; inconclusive = weak or mixed curves; inactive = flat fitted curve, though single readings scatter.

Assays:
[1] = qHTS assay to test for compound auto fluorescence at 535 nm (green) in HEK293 cells (AID 720680)
[2] = qHTS assay to test for compound auto fluorescence at 460 nm (blue) in HEK293 cell free culture (AID 720681)
In short: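 Test compounds were pinned into cell-free culture medium (DMEM with 10% FBS) and fluorescence was read directly at Ex/Em 405/460 nm. Signals were expressed as fluorescence equivalents of triamterene, with DMSO vehicle as control.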

[3] = qHTS assay to test for compound auto fluorescence at 535 nm (green) in HEK293 cell free culture (AID 720682)
In short: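 Intrinsic compound fluorescence is measured in culture medium containing 10% FBS, with excitation at 485 nm and detection at 535 nm, referenced to fluorescein.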

[4] = qHTS assay to test for compound auto fluorescence at 590 nm (red) in HepG2 cell free culture (AID 720684)
In short: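 Readout: intrinsic compound fluorescence at 590 nm emission after 540 nm excitation, scaled to Rose Bengal sodium. Matrix was cell-free MEM with 10% FBS; DMSO vehicle wells served as control.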

[5] = qHTS assay to test for compound auto fluorescence at 460 nm (blue) in HepG2 cell free culture (AID 720685)
In short: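 Cell-free plates of MEM plus 10% FBS received 23 nL compound or DMSO vehicle; blue-channel (405/460 nm) intensity scored against triamterene as reference fluorophore.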

[6] = qHTS assay to test for compound auto fluorescence at 535 nm (green) in HepG2 cell free culture (AID 720686)
[7] = qHTS assay to test for compound auto fluorescence at 460 nm (blue) in HepG2 cells (AID 720687)
In short: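 Cells (2,000/well in MEM with 10% FBS) attached overnight at 37 C, then were exposed to compound or DMSO for 1 hr at 37 C, 5% CO2. Fluorescence read at Ex/Em 405/460 nm, expressed as triamterene-equivalent signal.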

[8] = target: Glucocorticoid receptor (Homo sapiens) (UniProt P04150); assay: qHTS assay to identify small molecule agonists of the glucocorticoid receptor (GR) signaling pathway (AID 720691; active = well fitted activation curve with a large enough effect in the signal ratio in the repeat runs, not every such curve was filed as active; the % refers to the signal ratio; also: potency is read from the fitted curve at half-maximal effect); conditions: GR-bla HeLa, beta-lactamase reporter ratio, 18 h; activation: at 62.4 µM (top of the series) unless noted
In short: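 HeLa GR-bla reporter line; cells pre-incubated 4 h, compound in DMSO 18 h at 37 C; LiveBLAzer B/G FRET substrate 2 h RT; fluorescence intensity read-out.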

[9] = target: Glucocorticoid receptor (Homo sapiens) (UniProt P04150); assay: qHTS assay to identify small molecule antagonists of the glucocorticoid receptor (GR) signaling pathway (AID 720692; active = well fitted inhibition curve with a large enough effect in the signal ratio in the repeat runs, not every such curve was filed as active; the % refers to the signal ratio)
In short: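 Read-out: beta-lactamase FRET substrate fluorescence, 2 h at room temperature, in HeLa cells stably carrying a GRE-driven bla reporter. Compounds were co-incubated with 5 nM dexamethasone agonist (final) for 18 h at 37 C.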

[10] = qHTS assay to test for compound auto fluorescence at 590 nm (red) in HEK293 cell free culture (AID 720683)
In short: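 Tox21 10K library compounds were pinned into cell-free DMEM with 10% FBS and fluorescence was read at excitation 540 nm. Activity is expressed as Rose Bengal sodium equivalency.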
% is scaled to controls: 0 for no effect and ±100 for the full control effect.

Glucocorticoid receptor (Homo sapiens), sequence (P04150 whole entry, looked up): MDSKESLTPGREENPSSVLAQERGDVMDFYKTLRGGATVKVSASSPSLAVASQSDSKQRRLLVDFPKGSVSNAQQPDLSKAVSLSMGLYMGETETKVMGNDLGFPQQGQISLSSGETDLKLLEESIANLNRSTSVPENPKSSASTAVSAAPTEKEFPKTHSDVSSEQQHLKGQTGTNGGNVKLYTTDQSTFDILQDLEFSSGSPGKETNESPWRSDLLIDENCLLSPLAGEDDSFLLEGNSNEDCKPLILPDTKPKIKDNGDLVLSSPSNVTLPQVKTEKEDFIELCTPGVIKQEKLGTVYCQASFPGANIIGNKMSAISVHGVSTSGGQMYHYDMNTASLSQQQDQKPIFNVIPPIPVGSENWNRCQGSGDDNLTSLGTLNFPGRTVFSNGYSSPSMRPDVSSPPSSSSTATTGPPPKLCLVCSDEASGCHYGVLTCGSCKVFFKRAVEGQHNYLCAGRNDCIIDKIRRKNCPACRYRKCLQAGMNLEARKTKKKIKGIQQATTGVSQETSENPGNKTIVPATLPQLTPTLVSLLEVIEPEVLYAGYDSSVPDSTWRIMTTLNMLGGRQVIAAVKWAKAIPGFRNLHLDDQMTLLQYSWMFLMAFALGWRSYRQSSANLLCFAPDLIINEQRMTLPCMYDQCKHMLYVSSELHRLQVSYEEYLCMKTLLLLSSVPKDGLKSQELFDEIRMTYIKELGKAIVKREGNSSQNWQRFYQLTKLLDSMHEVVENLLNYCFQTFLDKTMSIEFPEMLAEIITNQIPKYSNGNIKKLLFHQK

CCOc1ccc(N)c([N+](=O)[O-])c1
inactive: outcome [1] | outcome [2] | outcome [3] | Potency [4] | outcome [5] | Potency [6] | outcome [7]

Cc1[nH]c(C)c(Cl)c(=O)c1Cl
inactive: outcome [1] | outcome [2] | outcome [3] | Potency [4] | Potency [6] | outcome [7] | Potency [8] | Potency [9]

CN(C)c1ccc(/C=C/c2ccc([N+](=O)[O-])cc2)cc1
inactive: fluorescence, % of fluorescein [1] 0.0174% [at 3.72 µM] | fluorescence, % of fluorescent control [2] -0.202% [at 3.72 µM] | activity change [3] -0.151% [at 3.72 µM] | fluorescence, % of Rose Bengal [4] -0.037% [at 3.72 µM] | fluorescence, % of fluorescent control [5] -0.0827% [at 3.72 µM] | fluorescence, % of fluorescein control [6] -0.0291% [at 3.72 µM] | fluorescence, % of fluorescent control [7] -0.0831% [at 3.72 µM]

Nc1cccc(S(=O)(=O)c2cccc(N)c2)c1
inactive: outcome [1] | outcome [2] | outcome [3] | Potency [10] | Potency [6] | outcome [7] | Potency [8] | Potency [9]

Cn1c(=O)cc(Oc2ccc(F)cc2F)c2cnc(NCC(C)(C)O)nc21
inactive: outcome [1] | outcome [2] | outcome [3] | Potency [4] | Potency [6] | outcome [7] | Potency [8] | Potency [9]

c1ccc(C(O[C@H]2CCCN(CCc3ccc4c(c3)OCO4)C2)c2ccccc2)cc1
inactive: outcome [1] | outcome [2] | outcome [3] | Potency [4] | outcome [5] | Potency [6] | outcome [7] | Potency [8]

Cc1oc2c(NC(=O)c3c(Cl)cccc3Cl)cccc2c1C(C)(C)O
inactive: outcome [1] | outcome [2] | outcome [3] | outcome [5] | Potency [6] | outcome [7]

NC(N)=NCCC[C@H](N)C(=O)O
inactive: outcome [1] | outcome [2] | outcome [3] | Potency [4] | Potency [6] | outcome [7] | Potency [8] | Potency [9]

C/C(=C(\CCOP(=O)(O)O)SC(=O)c1ccccc1)N(C=O)Cc1cnc(C)nc1N
inactive: fluorescence, % of fluorescein [1] -0.205% [at 18.6 µM] | fluorescence, % of fluorescent control [2] -0.0157% [at 18.6 µM] | activity change [3] 0.0312% [at 18.6 µM] | fluorescence, % of fluorescent control [10] -0.0062% [at 18.6 µM] | fluorescence, % of fluorescein control [6] -0.0244% [at 18.6 µM] | fluorescence, % of fluorescent control [7] -0.293% [at 18.6 µM] | Potency [9]
active: Potency [8] 11.5 µM

CC(=O)c1ccc2c(c1)N(CCCN(C)C)c1ccccc1S2
inactive: fluorescence, % of fluorescein [1] -0.246% [at 18.6 µM] | fluorescence, % of fluorescent control [2] -0.103% [at 18.6 µM] | activity change [3] -0.283% [at 18.6 µM] | fluorescence, % of Rose Bengal [4] 0.233% [at 18.6 µM] | fluorescence, % of fluorescent control [5] 0.0422% [at 18.6 µM] | fluorescence, % of fluorescein control [6] -0.0543% [at 18.6 µM] | fluorescence, % of fluorescent control [7] -0.0528% [at 18.6 µM] | Potency [8] | Potency [9]

CC(C)=CCC/C(C)=C/CC/C(C)=C/CO
inactive: outcome [1] | outcome [2] | outcome [3] | Potency [4] | outcome [5] | Potency [6] | outcome [7]

CC(=O)[O][Al][O]C(C)=O
inactive: outcome [1] | outcome [2] | outcome [3] | Potency [4] | Potency [6] | outcome [7]

CCCCO
inactive: outcome [1] | outcome [2] | outcome [3] | Potency [4] | outcome [5] | Potency [6] | outcome [7]

ClCCOCCOCCCl
inactive: outcome [1] | outcome [2] | outcome [3] | outcome [5] | Potency [6] | outcome [7]

NCC(=O)CCC(=O)O
inactive: outcome [1] | outcome [2] | outcome [3] | Potency [10] | outcome [5] | Potency [6] | outcome [7] | Potency [8] | Potency [9]

O=C1[C@H]2CCCC[C@H]2C(=O)N1CCCCN1CCN(c2nsc3ccccc23)CC1
inactive: outcome [1] | outcome [2] | outcome [3] | Potency [4] | outcome [5] | Potency [6] | outcome [7]

Cc1cc(N)c2cc(NC(=O)Nc3ccc4nc(C)cc(N)c4c3)ccc2n1
inactive: outcome [1] | outcome [2] | outcome [3] | Potency [4] | outcome [5] | Potency [6] | outcome [7]

COS(=O)(=O)C(F)(F)F
inactive: outcome [1] | outcome [2] | outcome [3] | Potency [10] | outcome [5] | Potency [6] | outcome [7] | Potency [8] | Potency [9]

O=[N+]([O-])c1ccc2[nH]ncc2c1
inactive: outcome [1] | outcome [2] | outcome [3] | Potency [10] | Potency [6] | outcome [7] | Potency [8] | Potency [9]

Cc1nn(C)c(Oc2ccccc2)c1/C=N/OCc1ccc(C(=O)OC(C)(C)C)cc1
inactive: outcome [1] | outcome [2] | outcome [3] | Potency [4] | outcome [5] | Potency [6] | outcome [7] | Potency [8]

Nc1cccc([N+](=O)[O-])c1
inactive: outcome [1] | outcome [2] | outcome [3] | outcome [5] | Potency [6] | outcome [7] | Potency [8]

O=C1CCC(=O)O1
inactive: outcome [1] | outcome [2] | outcome [3] | Potency [4] | outcome [5] | Potency [6] | outcome [7] | Potency [8] | Potency [9]

COc1ccc(-c2nc3ccc(C4=NNC(=O)CC4C)cc3[nH]2)cc1 (stereo not given)
inactive: outcome [1] | outcome [2] | outcome [3] | Potency [4] | outcome [5] | Potency [6] | outcome [7] | Potency [8]

CCO[C@H](Cc1ccc(OCCc2ccc(OS(C)(=O)=O)cc2)cc1)C(=O)O
inactive: outcome [1] | outcome [2] | outcome [3] | Potency [4] | outcome [5] | Potency [6] | outcome [7] | Potency [8] | Potency [9]

CN(C)CCN(Cc1ccc(Cl)cc1)c1ccccn1
inactive: fluorescence, % of fluorescein [1] 0.0009% [at 18.6 µM] | fluorescence, % of fluorescent control [2] -0.0429% [at 18.6 µM] | activity change [3] 2e-05% [at 18.6 µM] | fluorescence, % of Rose Bengal [4] 0.0021% [at 18.6 µM] | fluorescence, % of fluorescent control [5] 0.027% [at 18.6 µM] | fluorescence, % of fluorescein control [6] -0.14% [at 18.6 µM] | fluorescence, % of fluorescent control [7] -0.0264% [at 18.6 µM] | Potency [8] | Potency [9]

C#C[C@]1(O)CC[C@H]2[C@@H]3CCc4cc(OC5CCCC5)ccc4[C@H]3CC[C@@]21C
inactive: outcome [1] | outcome [2] | outcome [3] | Potency [4] | Potency [6] | outcome [7]

CCOC(=O)c1cccnc1
inactive: outcome [1] | outcome [2] | outcome [3] | Potency [4] | outcome [5] | Potency [6] | outcome [7] | Potency [8] | Potency [9]

Nc1cc(C(=O)O)c(O)c(S(=O)(=O)O)c1
inactive: outcome [1] | outcome [2] | outcome [3] | Potency [4] | Potency [6] | outcome [7] | Potency [8] | Potency [9]

O=C(O)c1ccccc1Cl
inactive: outcome [1] | outcome [2] | outcome [3] | Potency [4] | outcome [5] | Potency [6] | outcome [7]

Nc1c(CC(=O)O)cccc1C(=O)c1ccc(Br)cc1
inactive: outcome [1] | outcome [2] | outcome [3] | Potency [4] | outcome [5] | Potency [6] | outcome [7]

NCCCN1CCOCC1
inactive: outcome [1] | outcome [2] | outcome [3] | Potency [10] | outcome [5] | Potency [6] | outcome [7] | Potency [8] | Potency [9]

O=C(Nc1ccccc1)c1ccccc1O
inactive: outcome [1] | outcome [2] | outcome [3] | Potency [4] | Potency [6] | outcome [7] | Potency [8]

C=C1C(=C/C=C2\CCC[C@]3(C)[C@@H]([C@H](C)/C=C/[C@@H](O)C4CC4)CC[C@@H]23)C[C@@H](O)C[C@@H]1O
inactive: outcome [1] | outcome [2] | outcome [3] | Potency [10] | Potency [6] | outcome [7] | Potency [8]

O=C(O)C1(C(=O)Nc2ccc(Cl)cc2Cl)CC1
inactive: outcome [1] | outcome [2] | Potency [10] | Potency [6] | outcome [7]

Cc1cccc(Nc2ccccc2)c1
inactive: outcome [1] | outcome [2] | Potency [10] | Potency [4] | outcome [5] | Potency [6] | outcome [7]

CCOC(=O)Cc1cccc2ccccc12
inactive: outcome [1] | outcome [2] | Potency [10] | Potency [4] | outcome [5] | Potency [6] | outcome [7] | Potency [8] | Potency [9]

CCCCc1nc2cccnc2n1Cc1ccc(-c2ccccc2-c2nnn[nH]2)cc1
inactive: outcome [2] | outcome [3] | Potency [10] | Potency [4] | outcome [5] | Potency [6] | outcome [7]

Nc1ncn([C@H]2C[C@H](O)[C@@H](CO)O2)c(=O)n1
inactive: outcome [1] | outcome [2] | Potency [10] | outcome [5] | Potency [6] | outcome [7] | Potency [8]

CC(C)(O)c1ccc(CNC(=O)c2cccnc2Oc2ccc(F)cc2)cc1
inactive: outcome [1] | outcome [2] | Potency [4] | outcome [5] | Potency [6] | outcome [7] | Potency [8] | Potency [9]

C[N+](C)(C)CCOC(=O)CCC(=O)OCC[N+](C)(C)C
inactive: outcome [1] | outcome [2] | Potency [4] | outcome [5] | Potency [6] | outcome [7] | Potency [8]

CCCNCC(O)COc1ccccc1C(=O)CCc1ccccc1 (stereo not given)
inactive: outcome [2] | outcome [3] | Potency [10] | Potency [4] | outcome [5] | Potency [6] | outcome [7]
